Bioassay records (PubChem)
SF1 inhibitor – inhibitors of human nuclear receptor SF-1. Q13285. CHO-K1 Gal4-SF-1 LBD luciferase reporter. inhibition, % at 10 µM. actives 0.55% (n = 65,000);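 active = inhibition above the mean inhibition of all tested compounds plus 3 SD, cut at about 48% in these data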;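 also: 0% = SF-1 transfected cells with DMSO and 100% = mock-transfected cells lacking SF-1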
Target sequence (Q13285 whole entry, looked up, the tested form may be a part): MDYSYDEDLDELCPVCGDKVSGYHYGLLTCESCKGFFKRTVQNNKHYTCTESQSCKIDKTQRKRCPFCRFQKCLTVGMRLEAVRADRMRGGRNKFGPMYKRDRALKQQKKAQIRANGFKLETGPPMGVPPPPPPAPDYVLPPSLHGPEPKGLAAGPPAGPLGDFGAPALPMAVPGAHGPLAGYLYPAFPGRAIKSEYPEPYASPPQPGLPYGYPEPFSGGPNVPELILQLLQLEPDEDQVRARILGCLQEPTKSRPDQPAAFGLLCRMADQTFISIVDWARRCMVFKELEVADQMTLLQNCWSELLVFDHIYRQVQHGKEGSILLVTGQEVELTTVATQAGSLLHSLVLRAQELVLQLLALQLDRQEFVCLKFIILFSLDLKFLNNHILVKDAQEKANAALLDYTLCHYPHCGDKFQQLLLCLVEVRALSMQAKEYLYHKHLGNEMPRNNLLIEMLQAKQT
* hit, by the source's call. Only a selection was taken, and hits are over-represented in it overall.

What do the screens show for `CCN(CC)c1ccc(NC(=O)c2ccccc2F)cc1`?
SF1 inhibitor: -74

Results for c1ccc(CN2CCN(c3ncnc4c3[nH]c3ccccc34)CC2)cc1 ?
SF1 inhibitor: 50*

Results for Cc1cccc(-n2ncc3c(N(C)Cc4ccccc4)ncnc32)c1 ?
SF1 inhibitor: -64

Results for CN(C)c1ccc(NC(=O)Nc2cccc(Cl)c2)cc1 ?
SF1 inhibitor: -64

What do the screens show for `COc1ccccc1-c1nnc2n1N=C(c1ccc(O)c(O)c1)CS2`?
SF1 inhibitor: 67*

Results for Cc1ccccc1-c1nnc(-c2ccc(Br)cc2)o1 ?
SF1 inhibitor: -77

What do the screens show for `CCOc1ccc(-c2cc(CCCC(=O)NCCc3ccc(OC)c(OC)c3OC)no2)cc1`?
SF1 inhibitor: 52*

What do the screens show for `CCOC(=O)C(C(=O)OCC)C(=O)c1cc(OC)c(OC)c(OC)c1`?
SF1 inhibitor: -1

How did Cc1nnc(SCCN2CCOCC2)n1C do in these assays?
SF1 inhibitor: -13

What do the screens show for `CC(C)(C)n1ncc2c(=O)n(CC(=O)NCc3ccccc3)cnc21`?
SF1 inhibitor: -78

Results for c1ccc(-n2ncc3c(NCCN4CCCCC4)ncnc32)cc1 ?
SF1 inhibitor: -69

What do the screens show for `c1csc(CNc2ncnc3sccc23)c1`?
SF1 inhibitor: 51*

How did Cc1ccc(N(C=NC#N)CC(=O)N2CCN(c3ccccc3)CC2)cc1 do in these assays?
SF1 inhibitor: 3

Results for CCc1ccccc1NC(=O)CSc1nnc([C@@H]2CCCN2C(=O)OC(C)(C)C)o1 ?
SF1 inhibitor: 10

What do the screens show for `CCOC(=O)c1[nH]c(C)c(C(=O)Nc2ccccc2F)c1C`?
SF1 inhibitor: -83

Results for COC(=O)C1=C(N)N(c2ccc(F)cc2)C2=C(C(=O)CCC2)C1c1ccc2c(c1)OCO2 (centres undefined) ?
SF1 inhibitor: 13

How did Nc1nc(N)c2sc3nc4c(cc3c2n1)CCC4 do in these assays?
SF1 inhibitor: -57

Results for Cc1ccc(Nc2nc3nonc3[nH]c2=O)cc1 ?
SF1 inhibitor: -31

Results for COc1ccc(-n2nnnc2SCC(=O)c2cc3ccccc3o2)cc1 ?
SF1 inhibitor: -2

Results for Cc1cccc(-n2ncc3c(N4CCC(C)CC4)ncnc32)c1 ?
SF1 inhibitor: -70

What do the screens show for `CCN(CC)CCCN1C(=O)C(O)=C(C(=O)c2cc3cccc(OC)c3o2)C1c1ccncc1` (centres undefined)?
SF1 inhibitor: -12

How did CCOC(=O)N1CCN(S(=O)(=O)c2c(C)[nH]c(=O)[nH]c2=O)CC1 do in these assays?
SF1 inhibitor: -5

Results for Nc1c(C(=O)NC2CCCC2)sc2nc(-c3cccs3)ccc12 ?
SF1 inhibitor: -60

How did CCOc1ccc2[nH]c(S(=O)(=O)CC)nc2c1Cl do in these assays?
SF1 inhibitor: -9

Results for CC(=O)Nc1ccc(-c2nc3c(C)cccc3[nH]2)cc1 ?
SF1 inhibitor: -99

How did CCCCNC(=O)c1nnn(-c2ccccc2)c1N do in these assays?
SF1 inhibitor: -67

What do the screens show for `CC1CCN(CCCNC(=O)c2ccc(CS(=O)(=O)Cc3ccccc3F)o2)CC1`?
SF1 inhibitor: -8

Results for O=C(Cc1ccc(Cl)cc1)Nc1ccc(-c2nnc(-c3ccco3)o2)cc1 ?
SF1 inhibitor: 53*

How did CCCc1nnc(NC(=O)CN2C(=O)C3C4C=CC(C4)C3C2=O)s1 (centres undefined) do in these assays?
SF1 inhibitor: -18

How did COc1cccc(C(=O)Cn2c(N3CCOCC3)nc3c2c(=O)n(C)c(=O)n3C)c1 do in these assays?
SF1 inhibitor: -2

What do the screens show for `Cc1nnc(NC(=O)NCN2C(=O)C3C4C=CC(C4)C3C2=O)s1` (centres undefined)?
SF1 inhibitor: 7

What do the screens show for `CCCN(Cc1ccccc1)C(=O)Nc1ccc2c(c1)nnn2C`?
SF1 inhibitor: -33

What do the screens show for `COC(=O)c1cc2sc(Cl)cc2n1CC(=O)N1CCCc2ccccc21`?
SF1 inhibitor: 2

How did O=c1cc(N2CCN(c3ccccc3)CC2)[nH]c(=O)n1C1CCCCC1 do in these assays?
SF1 inhibitor: 52*

Results for O=S(=O)(Nc1cccc(C(F)(F)F)c1)c1cccnc1 ?
SF1 inhibitor: 5

What do the screens show for `O=C(Nc1ccc(N2CCOCC2)c(Cl)c1)c1ccc(Br)o1`?
SF1 inhibitor: -67

Results for NC(=O)CS(=O)(=O)c1nc2ccccc2n1Cc1ccccc1F ?
SF1 inhibitor: 10

Results for Cc1cc(C)n(-c2nc(NC(C)C)nc(NC(C)C)n2)n1 ?
SF1 inhibitor: 53*

How did CCN(CCCNC(=O)CC1Oc2ccc(C)cc2NC1=O)Cc1ccccc1 (centres undefined) do in these assays?
SF1 inhibitor: -8

Results for CC(C)Oc1ccc(NC(=O)Oc2ccccc2)cc1 ?
SF1 inhibitor: -52

How did c1ccc(OCCOc2ncnc3sccc23)cc1 do in these assays?
SF1 inhibitor: -53

How did CC(C)c1nc(SCC(=O)Nc2ccc3c(c2)OCCO3)c2c(=O)n(C)c(=O)n(C)c2n1 do in these assays?
SF1 inhibitor: 8

How did CCCCOc1ccc(S(=O)(=O)Nc2cccnc2)cc1 do in these assays?
SF1 inhibitor: 49*

What do the screens show for `CC(C)(C)n1ncc2c(=O)n(CC(=O)NCc3ccccc3Cl)cnc21`?
SF1 inhibitor: -74

How did COc1ccccc1OCc1csc(NC(=O)c2ccco2)n1 do in these assays?
SF1 inhibitor: -67

Results for CN(c1ccc(C(=O)Nc2ccccc2C(F)(F)F)cc1)S(C)(=O)=O ?
SF1 inhibitor: -15

How did CN(C)c1nc(Oc2ccc(N)cc2)nc(N(C)C)n1 do in these assays?
SF1 inhibitor: -19

How did COC(=O)C1=[N+]([O-])OC(C(=O)OC)C1c1c[nH]c2ccccc12 (centres undefined) do in these assays?
SF1 inhibitor: 5

Results for CCOCCCN(C(=O)c1ccco1)C(C(=O)NC1CCCC1)c1cccc(OC)c1OC (centres undefined) ?
SF1 inhibitor: 10

How did COc1ccc(OC)c(NC(=O)CSc2nnnn2-c2ccc3c(c2)OCO3)c1 do in these assays?
SF1 inhibitor: 91*

What do the screens show for `COC(=O)c1oc2ccc(Br)cc2c1NC(=O)c1ccccc1`?
SF1 inhibitor: 12

Results for Cn1nc(-c2ccc(C(=O)N3CCN(c4ccccc4)CC3)cc2)c2ccccc2c1=O ?
SF1 inhibitor: 1

How did CC(=O)N1CCc2c(sc(NC(=O)c3ccc4c(c3)OCCO4)c2C#N)C1 do in these assays?
SF1 inhibitor: -77

Results for c1ccc(OCCSc2nnc3sc4ccccc4n23)cc1 ?
SF1 inhibitor: 54*

What do the screens show for `O=S1CCCSC1c1cccnc1` (centres undefined)?
SF1 inhibitor: 1

Results for CCOC(=O)c1c(C)[nH]c(C(=O)C(C)OC(=O)c2cccc(OCc3c(C)noc3C)c2)c1C (centres undefined) ?
SF1 inhibitor: 81*

What do the screens show for `O=C(O)c1cc2nc(-c3ccccc3)cc(C(F)(F)F)n2n1`?
SF1 inhibitor: 7

Results for CCN(CC)S(=O)(=O)c1ccc2oc(C(=O)NCC3COc4ccccc4O3)c(C)c2c1 (centres undefined) ?
SF1 inhibitor: 6

Results for CC1CC(C)CN(c2ncnc3c2cnn3-c2ccc(Cl)cc2)C1 (centres undefined) ?
SF1 inhibitor: -71

How did COc1ccc(-c2nc(SC)n(C(=O)c3ccco3)n2)cc1 do in these assays?
SF1 inhibitor: -58

What do the screens show for `CCCCCOc1ccc(CN2CCOCC2)cc1Cl`?
SF1 inhibitor: -61

Results for CCc1ccc(-c2nc(CSCC(=O)N3CCN(c4ncccn4)CC3)c(C)o2)cc1 ?
SF1 inhibitor: 51*

How did O=c1cc(N2CCN(c3cccc(Cl)c3)CC2)[nH]c(=O)n1C1CCCCC1 do in these assays?
SF1 inhibitor: 80*
